# The whole screen tested about 320,000 compounds, of which about 480 (0.15%) were called active. Only a selection was taken, and actives are over-represented in it overall. Values without a mark were called inactive. Cut-off read from the data, not from the text of the source: active = inhibition above about 33%; inactive = the rest.
# Target: Lytic switch protein BZLF1 (Epstein-Barr virus (strain B95-8)) (UniProt P03206)
# Assay: Zta-DNA interaction blockers, Epstein-Barr virus – biochemical, fluorescence polarization, single concentration, counter-screen for EBNA-1 inhibitor project, primary screen (AID 2234)
# Details: ZTA-DNA binding, at 11 µM, active compounds read high
# Chain of Lytic switch protein BZLF1 (Epstein-Barr virus (strain B95-8)) (P03206 whole entry, looked up): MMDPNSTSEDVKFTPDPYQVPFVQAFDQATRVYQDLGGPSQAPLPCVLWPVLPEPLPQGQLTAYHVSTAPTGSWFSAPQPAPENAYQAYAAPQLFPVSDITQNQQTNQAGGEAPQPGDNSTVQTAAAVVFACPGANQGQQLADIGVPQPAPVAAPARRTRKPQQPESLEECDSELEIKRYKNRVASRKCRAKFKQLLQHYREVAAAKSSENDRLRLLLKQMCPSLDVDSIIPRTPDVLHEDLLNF
row,Structure (SMILES),inhibition
1,Cn1c(=O)c2c(ncn2CCc2ccccc2)n(C)c1=O,-0.22%
2,CCOc1ncccc1C(=O)OCC(=O)N1c2ccccc2CC1C (stereo not drawn),6.32%
3,C#CCOCCOCCOCCNc1nc(N2CCN(C(=O)CCCCCCCCCCNC(=O)Cn3cc(CCCCCN)nn3)CC2)nc(N2CCN(C(=O)CCCCCCCCCCNC(=O)[C@H](CO)n3cc(CCCSC)nn3)CC2)n1,24.8%
4,COC(=O)Nc1ccc(S(=O)(=O)N(C)CC(F)(F)C(F)F)cc1,9.51%
5,COc1ccc(OC)c(NC(=O)CSc2nc(N)c(-c3ccccc3)c(=O)[nH]2)c1,-8.96%
6,CC[N+](C)(CC)CCC[n+]1c(-c2ccccc2)c2cc(N)ccc2c2ccc(N)cc21,76.6% (active)
7,O=C(Nc1cccc(-c2nc3ccccc3[nH]2)c1)c1ccc(C(=O)Nc2cccc(-c3nc4ccccc4[nH]3)c2)cc1,84% (active)
8,O=C(N/N=C/c1cccc2cccnc12)[C@H]1C[C@@H]1c1ccccc1,-1.05%
9,Cc1ccc(C)c(OCC(=O)NNC(=O)C2CCC2)c1,1.86%
10,CCCCNC(=O)C1(O)c2ccccc2NC(=O)N1c1ccc(Cl)cc1 (stereo not drawn),2.71%
11,Cn1cnc2c1c(=O)n(Cc1ccccc1C#N)c(=O)n2C,95.5% (active)
12,COc1ccc2c(c1)cc1n2CCN=C1NN,8.48%
13,C=CCn1c(COc2ccc(F)cc2)nnc1SCC(=O)Nc1cccc(S(N)(=O)=O)c1,3.26%
14,CC(C)CNC(=O)C(=O)Nc1ccc(N(C)C)cc1,-14.2%
15,COc1ccc(-c2nonc2NC(=O)c2oc3ccc(F)cc3c2C)cc1OC,-1.66%
16,CC(=O)Nc1ccc(NC(=O)COC(=O)c2ccccc2C(=O)c2ccccc2)cc1,1.75%
17,Cc1cccc(-n2cnc(C(=O)Nc3cccnc3)c2)n1,-4.78%
18,CCOC(=O)CC(NC(=O)C1c2ccccc2Oc2ccccc21)c1ccc(C)cc1 (stereo not drawn),2.93%
19,O=C(CSc1nc(C2CC2)nc2ccccc12)Nc1cccc(O)c1,-4.91%
20,FC(F)(F)c1ccc2c3n(nc2c1)CCN=C3c1ccc(Cl)cc1,0.92%
21,Cc1ccc2c(C)c(C(=O)N3CCN(c4ccncc4)CC3)oc2c1C,1.76%
22,Cc1ccc(N2CCN(S(=O)(=O)N(C)C)CC2)cc1Cl,10.4%

row,Structure (SMILES),inhibition
1,O=C(CNS(=O)(=O)c1ccc(Br)s1)N1CCN(C(=O)c2ccco2)CC1,0.26%
2,O=C(NCCCN1CCOCC1)c1ccc2c(c1)N(Cc1cccc(F)c1)C(=O)c1ccccc1S2,-13.9%
3,CCN(CC)c1ccc2oc(=O)c(C)nc2c1,112% (active)
4,Cc1ccc(-c2csc(NC(=O)C3=COCCO3)n2)cc1C,-12.1%
5,O=C(OCC1OC(Oc2ccc(O)cc2)C(O)C(O)C1O)c1ccccc1 (stereo not drawn),-3.45%
6,CCOC(=O)CN(C(=O)CN1CCOCC1)c1ccc(Br)cc1,13%
7,COc1ccc(N2CC(NS(=O)(=O)c3ccc4ccccc4c3)CC2=O)cc1 (stereo not drawn),-13.8%
8,COC(=O)c1ccc(NC(=O)CSc2nnc(Cc3cccn3C)n2-c2ccc(F)cc2)cc1,11.4%
9,Cc1ccc(Cc2nnc(SCC(=O)Nc3ccc(C)cc3C)[nH]c2=O)cc1,2.99%
10,Cc1c(C(=O)c2cccc([N+](=O)[O-])c2)c2ccccn2c1CCC#N,-12.6%
11,Cc1ccc(C(=O)O)cc1-c1ccc(/C=C2\SC(=O)N(CC(=O)Nc3ccc4c(c3)OCO4)C2=O)o1,9.2%
12,CC(=O)c1c(C)[nH]c(C(=O)OCC(=O)Nc2c(C)cccc2C)c1C,3.88%
13,COc1cc(C(=O)NNC(=O)CN2C(=O)NC3(CCCC3)C2=O)cc(OC)c1OC,7.35%
14,O=C(O)C1CCCN1C1=NS(=O)(=O)c2ccccc21 (stereo not drawn),9.03%
15,CC(=O)c1sc2nc(SCC(=O)N3CCCCC3)[nH]c(=O)c2c1C,-1.4%
16,CN(C)/C=C(\C#N)C(=O)c1cccnc1Oc1cccc(F)c1,1.11%
17,CCOC(=O)CN(C(=O)COc1nc(C)cc(C)c1C#N)c1ccc(Cl)cc1,3.1%
18,O=C(CCCCCn1c(=S)[nH]c2ccsc2c1=O)NC1CCCCC1,10.7%
19,Clc1ccc(-n2nnnc2CN2CCCCC2)cc1Cl,7.74%
20,O=C(CC(NCCN1CCOCC1)C(=O)O)Nc1cccc(Cl)c1 (stereo not drawn),5.11%
21,CC1(C)O[C@@H]2CC3C4C[C@H](F)C5=CC(=O)C=CC5(C)C4C(O)CC3(C)[C@]2(C(=O)CO)O1 (stereo partly drawn),3.09%

# From PubChem BioAssay AID2234 (The Scripps Research Institute Molecular Screening Center, 2010)
